# ER stress death: ER stress cell death inhibition | 48,000 compounds, 0.33% hits | relative survival (cellular ATP), % at 15 µg/mL (by protocol) | CSM14.1 thapsigargin ER stress survival, ATP luminescence | AID 1010;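 active = survival measured by cellular ATP above 50% at 15 µg/ml in the first screen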;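 note: cell death triggered by about 15 µM thapsigargin; ATP read 24 h after thapsigargin was added; plate controls were thapsigargin with DMSO for no effect and DMSO without thapsigargin for full effect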
# An asterisk follows results filed as active. This is one part of a sample in which hits are shown more often than they occur.
SMILES,ER stress death
CCOc1ccc(Nc2nc(-c3ccccn3)cs2)cc1,1
COc1ccccc1C(NC(=O)Cc1ccccc1)c1ccc2cccnc2c1O (stereo not drawn),13
O=C(C(c1ccccc1)c1ccccc1)N1CCN(Cc2ccc(F)cc2)CC1,63*
CCC(=O)N1c2ccccc2NC2=C(C(=O)CC(C)(C)C2)C1c1ccc(N(CC)CC)cc1 (stereo not drawn),53*
Cc1ccc(C(=O)N/C(=C/c2cccnc2)c2nc3ccccc3[nH]2)cc1,-2
COc1ccc(C2Nc3ccc(C(=O)c4ccccc4)cc3NC3=C2C(=O)CCC3)cc1 (stereo not drawn),-1
Cc1ccc(N(Cc2ccc(C(=O)Nc3ccc(C)c(Cl)c3)cc2)S(C)(=O)=O)cc1C,-1
COCC(=O)Nc1cc(Cl)ccc1C,4
COc1ccc(CCN=Cc2c(O)n(-c3c(Cl)cccc3Cl)c3ccccc23)cc1OC,120*
O=C(O)C1C2CCC(O2)C1C(=O)N1CCN(C(c2ccccc2)c2ccccc2)CC1 (stereo not drawn),-3
O=C(NC1CCN(Cc2ccccc2)CC1)c1ccc(Br)cc1,-3
COc1cc(C2Nc3ccccc3NC3=C2C(=O)CC(c2ccc(Cl)cc2)C3)cc(OC)c1OC (stereo not drawn),-1
CC(=O)/C=C/c1cc[n+](C)cc1,7
Cc1cc(/C=N/NC(N)=S)c(C)n1C1CCCCC1,-5
O=C(NCc1ccncc1)C(=O)Nc1nc(C23CC4CC(CC(C4)C2)C3)cs1,88*
Cc1cc(C)nc(/N=C(/N)Nc2ccc(Cl)cc2[N+](=O)[O-])n1,1
CCOc1ccccc1N1CCN(C(=O)c2ccc([N+](=O)[O-])cc2)CC1,13
CCOc1cc(/C=N/N2CCN(Cc3ccc(Cl)cc3)CC2)ccc1O,0
O=C(N/C(=C/c1cccs1)c1nc2ccccc2[nH]1)c1ccccc1,-2
Cc1ccc(S(=O)(=O)N=C2C=C(Cl)C(=O)C(Br)=C2)cc1,-12
NC(=O)C1CCN(C(=O)c2cccc(C#Cc3ccccc3)c2)CC1,-4
O=C(Nc1ccc(O)c(-c2nc3ccccc3s2)c1)c1cccc(Cl)c1Cl,-1
COc1ccc(-n2c(/C=C3/C(=O)N(C)c4ccc(C)cc43)nc3ccccc3c2=O)cc1,-16
O=C(Nc1ccccc1)c1ccccc1N=Cc1ccc(Cl)c([N+](=O)[O-])c1,25
CCC(C)C(=O)N1c2ccc(OC)cc2-c2c(ssc2=S)C1(C)C (stereo not drawn),5
SMILES,ER stress death
COc1ccc(C(=O)N2CCN(Cc3ccccc3)CC2)c(OC)c1,-2
COc1ccccc1CNC(=O)c1ccc(C)cc1,6
COc1cccc(CN2CCN(C(=O)c3ccc(-c4ccccc4)cc3)CC2)c1OC,113*
O=C(ON=C1c2ccccc2-c2ccccc21)c1ccc(Cl)cc1Cl,-4
COc1ccccc1CC(=O)Nc1cc(C)ccn1,7
COc1ccc(C2Nc3ccccc3C(=O)N2c2ccccc2)cc1COc1ccc(NC(C)=O)cc1 (stereo not drawn),87*
CCOc1ccc(NC(=O)/C=C\C(=O)O)cc1,-10
CCOc1ccc(-c2nnc(-c3ccc4c(c3)OCO4)o2)cc1,8
CC1=C(C(=O)Nc2ccccc2C)C(c2ccc(C)cc2)NC(=S)N1 (stereo not drawn),7
CCN(CC)c1ccc(Nc2nc(-c3sc(N)nc3C)cs2)cc1,72*
COc1ccc(OC)c(CN2CCN(C(=O)c3ccc(-c4ccccc4)cc3)CC2)c1,104*
COc1ccc(CNc2ccc(C)c(C)c2)c(OC)c1C,-4
CC(=O)CSc1sc(=S)sc1SCC(C)=O,28
Cc1ccccc1NC(=O)/C(=C\c1ccccc1Cl)NC(=O)c1ccccc1,2
COc1cc(NC(=O)COc2ccc(Br)c(C)c2)c(OC)cc1Cl,4
Cc1cc(OCC(=O)NC2C3CC4CC(C3)CC2C4)ccc1Br (stereo not drawn),5
Cc1ccc(C(=O)N/C(=C/c2cccs2)c2nc3ccccc3[nH]2)cc1,62*
CC(C)CC(=O)N1CCN(Cc2ccc3ccccc3c2)CC1,-3
COc1ccc2ccccc2c1-c1nnc2ccc3ccccc3n12,7
CCc1ccc(-n2c(C)cc(/C=N/NC(=O)c3ccncc3)c2C)cc1,31
CCc1ccc(-n2[nH]c(=O)c(/C=C3\C(=O)N(c4ccccc4)N=C3C)c2O)cc1,5
CCOc1ccccc1NC(=O)c1c(NC(=O)c2ccc(C)cc2)sc2c1CCCC2,6
O=C(NC(c1ccccc1)c1ccc2cccnc2c1O)c1ccccc1 (stereo not drawn),3
COc1ccc(C2Nc3ccccc3NC3=C2C(=O)CC(c2ccccc2)C3)c(OC)c1 (stereo not drawn),7
COc1ccc(C2CC(=O)C3=C(C2)Nc2ccccc2NC3c2ccc(-c3ccccc3)cc2)cc1OC (stereo not drawn),6
SMILES,ER stress death
CCCCc1n[nH]c2c1/C(=N\O)CC(C)(C)C2,4
O=C(Nc1ccccc1C(=O)c1ccccc1)c1ccccc1,9
O=C(c1ccc([N+](=O)[O-])cc1)N1CCN(Cc2cccc(Cl)c2)CC1,0
COc1ccc(-c2nc(-c3cc(OC)c(OC)cc3OC)[nH]c2-c2ccc(OC)cc2)cc1,116*
N#Cc1c(NCc2ccccc2)ncc2c1Nc1ccccc1C2,-4
CC(=O)C(Cc1ccccc1)S(=O)(=O)c1ccc([N+](=O)[O-])cc1 (stereo not drawn),2
CCOc1ccc(C2Nc3ccccc3NC3=C2C(=O)CC(c2ccc(OC)cc2)C3)cc1 (stereo not drawn),1
O=C1CC(c2ccccc2)CC2=C1C(c1ccc(Br)cc1)Nc1ccccc1N2 (stereo not drawn),12
O=C1C=CC(=O)C(/C(=C/NCc2ccccc2)[N+](=O)[O-])=C1,-4
Cc1cc(OC(=O)c2ccc(Cl)c([N+](=O)[O-])c2)ccc1C(C)C,8
CN(C)Cn1c(O)c(N=NC(=O)c2ccncc2)c2ccccc21,2
Cc1nc(C)c(-c2csc(Nc3ccc(O)cc3)n2)s1,2
COc1ccc(C2CC(=O)C3=C(C2)Nc2ccccc2NC3c2c(F)cccc2F)cc1 (stereo not drawn),5
O=C1CC(c2ccccc2)CC2=C1C(c1cccc(Br)c1)Nc1ccccc1N2 (stereo not drawn),88*
CCOc1ccc(C(=O)Nc2cccc(NC(=O)c3ccc(F)cc3)c2)cc1,0

# Compound activity as filed in PubChem.
